Source: PubChem (National Center for Advancing Translational Sciences (NCATS))
Rab9 promoter act – activates the Rab9 promoter | Huh7 Rab9 promoter-luciferase reporter, luminescence, 24 h | Potency, µM (doses to about 9.22 µM), for inactives: at the top dose activation, negative = inhibition, hits mostly activators | 320,000 compounds, 2.8% hits | AID 485297; also: % of control where 0% means no effect; nearly all actives have a fitted effect of over 60% in size
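Measured in stably transfected Huh7 cells bearing a Rab9 promoter–luciferase construct: 24 h compound treatment at 37 °C, followed by luminescence detection.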
FLuc modulator – firefly luciferase modulation, counter-screen for miR-21 project | purified FLuc, Km substrates, luminescence inhibition | 360,000 compounds, 6.9% hits | P08659 | AID 588342 | Potency, µM (top dose mostly 57.5 µM), inactives show at the top dose activity change, negative = inhibition, hits mostly inhibitors;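 also: plate controls were vehicle for no effect and reference inhibitor for full effect; nearly all actives have a fitted effect of over 55% in size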
Target sequence (P08659 whole entry, looked up): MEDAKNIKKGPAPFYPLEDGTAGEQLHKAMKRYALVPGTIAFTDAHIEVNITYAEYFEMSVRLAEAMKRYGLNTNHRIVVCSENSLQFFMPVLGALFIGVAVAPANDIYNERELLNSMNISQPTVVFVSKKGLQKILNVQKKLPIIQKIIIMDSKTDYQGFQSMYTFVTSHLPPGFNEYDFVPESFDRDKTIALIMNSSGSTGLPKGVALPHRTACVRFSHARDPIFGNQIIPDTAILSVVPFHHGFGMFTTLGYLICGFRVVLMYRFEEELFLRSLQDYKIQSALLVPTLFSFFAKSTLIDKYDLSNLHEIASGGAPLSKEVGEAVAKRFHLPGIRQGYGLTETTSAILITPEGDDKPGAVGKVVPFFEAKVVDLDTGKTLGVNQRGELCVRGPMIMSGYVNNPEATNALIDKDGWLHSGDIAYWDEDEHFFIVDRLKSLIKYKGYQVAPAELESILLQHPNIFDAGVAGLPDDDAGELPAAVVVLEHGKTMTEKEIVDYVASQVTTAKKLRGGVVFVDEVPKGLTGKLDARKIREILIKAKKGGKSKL
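Purified P. pyralis luciferase (10nM final) with 10uM D-luciferin and 10uM ATP (Km levels) in 50mM Tris acetate pH 7.5, 10mM Mg acetate, 0.01% Tween-20, 0.05% BSA; qHTS 6-point titration, ~60 µM downward; luminescence read.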
ELG1 genotox – inducers of genotoxicity in HEK293T ELG1-luciferase cells; HEK293T ELG1-luciferase reporter, luminescence, 16 h; Potency, µM (top dose mostly 46 µM), for inactives: top-dose activity change, positive = activation, most hits filed as activators; 330,000 compounds, 1.3% hits; also: % of control where 0% means no effect; nearly all actives have a fitted effect of over 60% in size
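Quantitative HTS format in 1536-well plates. HEK293T ELG1-luciferase reporter cells receive test compound and are incubated 16 hr at 37 °C, 5% CO2; ONE-Glo added, 30 min room temperature, then luminescence read.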
SMN2 splice up – enhancers of SMN2 splice variant expression; HEK293 SMN2-luciferase splicing reporter, luminescence, 30-36 h; Potency, µM (top dose mostly 46.1 µM), for the others: at the top dose activity change, positive = activation, hits mostly activators; AID 1458; 210,000 compounds, 2.8% hits; also: % of control where 0% means no effect; nearly all actives have a fitted effect of over 55% in size
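HEK293 cells carry an SMN2 minigene-luciferase reporter in which exon 7 inclusion puts luciferase in frame. Cells were seeded at 2000 cells/well, attached for 10-12 hours, then exposed to compounds for 30-36 hours at 37C before ONE-Glo luminescence.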
NPC1 promoter act – activators of NPC1 promoter; Huh7 NPC1 promoter luciferase reporter, 24 h; Potency, µM (titrated, usually from 9.22 µM), for inactives: top-dose activation, usual class: activators; 320,000 compounds, 2.4% hits; also: % of control where 0% means no effect; nearly all actives have a fitted effect of over 60% in size
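In 1536-well qHTS, Huh7 cells harboring an NPC1 promoter–luciferase construct received compound for 24 h; activation was quantified by luminescence following luciferase reagent addition.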
Luc counter – counter-screen: inhibitors of Kinase-Glo firefly luciferase; Q27757; Kinase-Glo luciferase, ATP luminescence, 8 min; Potency, µM (top dose mostly 38.3 µM), inactives show at the top dose activity change, negative = inhibition, actives largely listed as inhibitors; 200,000 compounds, 0.28% hits; AID 1379; also: % is scaled to controls: 0 for no effect and ±100 for the full control effect; nearly all actives have a fitted effect of over 60% in size
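Inhibition of Kinase-Glo luciferase light generation was assessed at 10 uM ATP in pH 7.2 imidazole buffer, with luminescence measured after eight minutes at ambient temperature.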
* hit, by the source's call; ? = inconclusive; . = no result shown; [ ] = another dose, or the depositor's remark. Hits are enriched below; roughly 7.5% of the tested compounds scored in any of these assays. Calls follow the shape of the dose curve; as a rule, active = well fitted curve in the direction sought with a large enough effect; inconclusive = small, poorly fitted or top-dose-only effect, or another doubt; inactive = no such curve, though single readings can be large; an effect the other way counts as inactive or inconclusive. Potency is read from the fitted curve at half-maximal effect.

SMILES	Rab9 promoter act	FLuc modulator	ELG1 genotox	SMN2 splice up	NPC1 promoter act	Luc counter
Cc1nc2ccc(NS(=O)(=O)c3ccc(Br)cc3)cc2s1	1%	0%	-4%	.	1%	.
O=S1(=O)N=C(N=Nc2c(O)[nH]c3ccccc23)c2ccccc21	1%	?	-4%	-16%	-4%	-5%
CNC(=O)c1cc2cccc(OC)c2oc1=O	-3%	4%	9%	24%	0%	-1%
O=[N+]([O-])c1ccc(-c2cn3c(n2)CCC3)cc1	?	24µM*	15%	.	?	.
O=C(Nc1ccc(Cl)cn1)c1cccc(S(=O)(=O)N2CCCCC2)c1	0%	0%	-7%	.	-1%	.
O=c1cc(CSc2nnc(Nc3ccccc3)s2)nc2sccn12	-5%	-10%	-13%	?	7%	-4%
CCc1ccccc1NC(=O)Nc1cccc(F)c1	1%	?	-5%	-4%	-4%	-3%
COc1ccc(-c2nc(SCC(=O)Nc3ccc4c(c3)OCCO4)c(-c3ccc(C)cc3)[nH]2)cc1OC	.	?	.	-5%	.	.
Cc1nc(NC(=O)c2ccc(Cl)cc2)sc1-c1csc(Nc2cccc(F)c2)n1	0%	11µM*	-3%	-9%	14%	2%
COc1ccc(N=C2C(=Nc3ccc(OC)cc3)N(c3ccc(OC)cc3)C(=S)N2C(=O)c2ccc(OC)cc2)cc1	3%	?	0%	4%	0%	-3%
O=C(Nc1ccc2ccccc2n1)c1ccccc1Br	3.5µM*	3.4µM*	?	.	?	.
c1ccc(-c2ccc(-c3cnc4n3CCCCC4)cc2)cc1	26%	12µM*	?	-15%	?	-5%
O=[N+]([O-])c1ccc2nc(-c3ccccc3)cc(-c3ccccc3)c2c1	-5%	1%	6%	-10%	-7%	-3%
Cc1ccc(NC(=O)Cn2nc(C(F)(F)F)c3c2CCCC3)cc1	.	-8%	.	1%	.	.
CCOC(=O)c1ccccc1NC(=O)CSc1nc2cn(CC)nc2c(=O)n1Cc1ccc(Cl)cc1	.	-17%	.	10%	.	.
O=c1c2ccccc2sn1-c1cc(S(=O)(=O)N2CCOCC2)ccc1N1CCOCC1	11%	4.8µM*	-3%	4%	1%	-12%
O=C(CSc1nncs1)Nc1ccc(N2CCCCC2)cc1	21%	13µM*	4%	.	18%	.
CCCOc1ccc(/C=N/NC(=S)Nc2ccccc2[N+](=O)[O-])c(O)c1	-16%	3.4µM*	?	-87%	3%	-11%
O=S(=O)(Nc1cccc2ccccc12)c1ccccc1	8%	-6%	2%	.	5%	.
Cc1noc(C)c1COC(=O)c1csc2c1CCC(C)C2 (stereo not drawn)	0%	?	10%	.	2%	.
C/C(=N/NC(=O)c1ccc(Cl)cc1Cl)c1cccnc1	16%	?	1%	.	2%	.
CCOCCCNC(=O)CN1C(=O)CCn2nc(-c3cccn3C)cc21	.	-2%	.	.	.	.
Cc1c(N=Cc2ccc(Cl)o2)c(=O)n(-c2ccccc2)n1C	2%	-4%	1%	7%	1%	-6%
CC(C)CCNC(=O)C1CCN(S(=O)(=O)c2cccc3nsnc23)CC1	.	-1%	.	-7%	.	.
Cc1ccc(NC(=O)c2cccc(S(=O)(=O)N3CCN(c4ccccc4)CC3)c2)nc1	-16%	2%	15µM*	.	-6%	.
SMILES	Rab9 promoter act	FLuc modulator	ELG1 genotox	SMN2 splice up	NPC1 promoter act	Luc counter
N#C/C(=C\c1ccc(O)cc1)c1nc2ccccc2o1	?	11µM*	?	.	?	.
O=c1oc2c(F)cc(F)cc2cc1S(=O)(=O)c1ccc(F)cc1	.	?	.	6%	.	.
COc1ccc(-c2cc3cccc(OC)c3oc2=O)cc1	0.5µM*	0.6µM*	?	.	0.45µM*	.
Cc1cccc(NC(=O)c2cc3ccccc3o2)c1	1.4µM*	3.8µM*	21µM*	13µM*	1.3µM*	?
Cc1ccc2oc(/N=C(\N)NC(=O)C3CC3)nc2c1	0.45µM*	0.85µM*	?	.	0.63µM*	.
COc1ccc(OCc2nnc(SCC(=O)Nc3cccc(C(C)=O)c3)o2)cc1	-1%	19µM*	-2%	.	-3%	.
c1ccc(-n2ncc3c(NCc4ccccn4)ncnc32)cc1	20%	?	?	27%	20%	0%
COC(=O)C1=C(O)/C(=C\c2ccc(OCC(=O)Nc3ccccc3)cc2)N=C1C	-2%	24µM*	3%	.	-2%	.
O=[N+]([O-])c1ccc2nc(NS(=O)(=O)c3ccccc3[N+](=O)[O-])sc2c1	19%	11µM*	6%	.	?	.
CCOc1ccc(-n2nc(CO)c(C(=O)NCCCc3ccccc3)n2)cc1	.	5.4µM*	.	-1%	.	.
CCOP(=O)(OCC)/C(=N/OC(=O)c1ccc(Cl)cc1Cl)C(N)=O	-4%	-18%	1%	.	-11%	.
CCc1nnc(NC(=O)c2ccc(Cl)nc2)s1	?	13µM*	?	26%	26%	-5%
Clc1ccccc1OCCn1nnc2ccccc21	?	?	?	.	3.2µM*	.
Cc1ccc2cc(CCNS(=O)(=O)c3ccc(F)cc3)c(=O)[nH]c2c1C	-1%	5%	-7%	.	-3%	.
O=[N+]([O-])c1ccccc1S(=O)(=O)Nc1nc2ccccc2s1	8%	-12%	0%	.	3%	.
